The source holds several records for some structures; these can differ, active in one and inactive in another. The source made the active and inactive calls. Rule for the calls: active = hit-call score of the fitted dose curve at least 0.9, where 1 is the maximum; inactive = score below 0.9.

Assay [1] is described as follows: ATG_Ets_CIS: Attagene CIS-FACTORIAL HepG2 Assay for human Erythroblast Transformation Specific (ETS) (AID 2282941). As to conditions: HepG2 ETS cis-reporter transcription, actives raise or lower the signal. The method in brief:
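Endogenous transcription factor activity read as reporter mRNA via RT-PCR and capillary electrophoresis, with gain or loss fitted bidirectionally against DMSO. Human HepG2 liver cells, transiently transfected CIS reporter constructs, 24 h exposure.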

Assay [2] in a line: ATG_FoxO_CIS: Attagene CIS-FACTORIAL HepG2 Assay for human Forkhead box O (FoxO) (AID 2282943). As to conditions: HepG2 Attagene cis-reporter, FoxO element, mRNA; actives raise or lower the signal. In outline:
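Read-out: fluorescence of 6-FAM-labelled reporter cDNA fragments resolved by capillary electrophoresis. Transiently transfected HepG2 cells were dosed for 24 h; activity fitted in both directions relative to DMSO controls.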

Assay [3] can be described thus: ATG_GATA_CIS: Attagene CIS-FACTORIAL HepG2 Assay for human GATA Binding Protein (AID 2282944). Particulars: HepG2 GATA cis-element reporter, Attagene multiplex mRNA; actives raise or lower the signal. In outline:
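Transfected cis-reporter HepG2 cells were treated with chemicals for 24 hours. Total RNA was then converted to cDNA, amplified with reporter-specific primers and analysed by fluorescent capillary electrophoresis, using DMSO-treated wells as baseline.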

Assay [4] is described as follows: ATG_GLI_CIS: Attagene CIS-FACTORIAL HepG2 Assay for human Zinc Finger Protein GLI1 (AID 2282945). As to conditions: HepG2, Attagene cis-factorial reporter mRNA, GLI element; actives raise or lower the signal. In outline:
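Transiently transfected HepG2 cells report endogenous transcription factor activity via cis-element-driven reporter units. After 24 h compound exposure, reporter mRNA was measured by RT-PCR with capillary electrophoresis; bidirectional fitting against DMSO baseline.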

A short description of assay [5]: ATG_ISRE_CIS: Attagene CIS-FACTORIAL HepG2 Assay for human Interferon Regulatory Factor 1 (IRF1) binding to an Interferon-Stimulated Response Element (ISRE) (AID 2282948). Particulars: HepG2 ISRE cis-reporter (Attagene), mRNA transcription readout; actives raise or lower the signal. The method in brief:
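Endogenous transcription factor activity read as reporter transcript abundance via RT-PCR and capillary electrophoresis. HepG2 cells transiently transfected, 24 h chemical exposure. Gain or loss fitted against DMSO baseline.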

The nature of assay [6]: ATG_M_32_CIS: Attagene CIS-FACTORIAL HepG2 Assay for M32 Transcription Factor (Internal Marker) (AID 2282949).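 Note: background control marker of the multiplexed CIS panel rather than a real target.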 Particulars: HepG2 Attagene cis-factorial M32 reporter, mRNA; actives raise or lower the signal. The method in brief: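 HepG2 human liver cells transiently transfected with cis-promoter-driven multiple reporter transcription units, dosed 24 h. Reporter mRNA quantified by RT-PCR, FAM-labelled primer extension, HpaI digest and capillary electrophoresis; bidirectional fit versus DMSO baseline.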

Assay [7] can be described thus: ATG_M_06_CIS: Attagene CIS-FACTORIAL HepG2 Assay for M06 Transcription Factor (Internal Marker) (AID 2282950). As to conditions: HepG2 Attagene CIS-FACTORIAL M06 internal marker reporter; actives raise or lower the signal. The method in brief:
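Cells (HepG2, transiently carrying cis-driven reporter units) receive chemical for 24 h before RNA isolation. Reporter cDNA is PCR-amplified, FAM-labelled by primer extension, HpaI-digested and sized on a capillary analyser.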

For assay [8], the target named is Paired box protein Pax-6 (Homo sapiens) (UniProt P26367). Nature of the assay: ATG_Pax6_CIS: Attagene CIS-FACTORIAL HepG2 Assay for human Paired Box 6 (PAX6) (AID 2282956). As to conditions: HepG2 CIS-FACTORIAL PAX6 reporter transcription, RNA readout; actives raise or lower the signal. In outline: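 Read-out is reporter transcript level, measured by RT-PCR with fluorescent primer extension and capillary electrophoresis after 24 h dosing of transfected HepG2 cells. Activity in either direction fitted relative to DMSO control.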

A short description of assay [9]: ATG_PXRE_CIS: Attagene CIS-FACTORIAL HepG2 Assay for human Pregnane X Receptor Element (PXRE) (AID 2282957). Particulars: HepG2 Attagene CIS-FACTORIAL PXRE reporter, mRNA; actives raise or lower the signal. In outline:
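After a 24 h chemical incubation, total RNA from transfected HepG2 cells was reverse-transcribed and reporter cDNA amplified, FAM-labeled, HpaI-digested and sized by capillary electrophoresis. DMSO served as baseline for bidirectional curve fitting.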

Assay [10] can be described thus: ATG_Sox_CIS: Attagene CIS-FACTORIAL HepG2 Assay for human SRY-box transcription factor (SOX) (AID 2282960). As to conditions: HepG2 Attagene cis-factorial SOX reporter, mRNA; actives raise or lower the signal. The method in brief:
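Transient MRTU transfection of HepG2; 24 h compound incubation; TriZol RNA, oligo(dT) RT, PCR, 6-FAM primer extension, HpaI cut, CE. Bidirectional fit, DMSO = baseline.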

For assay [11], the target named is Transcription factor Sp1 (Homo sapiens) (UniProt P08047). Nature of the assay: ATG_Sp1_CIS: Attagene CIS-FACTORIAL HepG2 Assay for human Specificity Protein 1 (Sp1) (AID 2282961). As to conditions: HepG2 Sp1 cis-reporter transcription, actives raise or lower the signal. The method in brief: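 Endogenous Sp1 activity was gauged in human liver HepG2 cells bearing transfected reporter units under a cis-regulating promoter. After 24 h dosing, reporter mRNA was quantified by RT-PCR with capillary electrophoresis, and activity fitted bidirectionally versus DMSO.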

Assay [12] can be described thus: ATG_SREBP_CIS: Attagene CIS-FACTORIAL HepG2 Assay for human Sterol Regulatory Element Binding (SREBP) (AID 2282962). Particulars: HepG2 Attagene cis-factorial SREBP reporter, mRNA; actives raise or lower the signal. The method in brief:
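Endogenous SREBP activity read as cis-element-driven reporter transcript in transiently transfected HepG2, 24 h post-dosing; quantified via RT-PCR plus capillary electrophoresis of fluorescent fragments. Gain or loss of signal fitted relative to DMSO baseline.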

The target in assay [13] is Signal transducer and activator of transcription 3 (Homo sapiens) (UniProt P40763). Nature of the assay: ATG_STAT3_CIS: Attagene CIS-FACTORIAL HepG2 Assay for human Signal Transducer and Activator of Transcription 3 (STAT3) (AID 2282963). Particulars: HepG2, Attagene cis-factorial STAT3 reporter transcription; actives raise or lower the signal. In outline:
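Fluorescence intensity of 6-FAM-labelled reporter fragments, separated by capillary electrophoresis after RT-PCR, gave the signal. Cells were HepG2 transfected with cis-element reporter units and treated 24 h; fitting was bidirectional relative to DMSO.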

Assay [14] is described as follows: ATG_TA_CIS: Attagene CIS-FACTORIAL HepG2 Assay for human TA Basal Promoter (AID 2282964). As to conditions: HepG2 Attagene CIS-factorial TA basal promoter reporter; actives raise or lower the signal. In outline:
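Background internal-marker endpoint from a 52-component HepG2 cis-reporter panel. Cells treated 24 h; reporter transcripts quantified via RT-PCR and CE fluorescence against DMSO baseline.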

Assay [15] in a line: ATG_TCF_b_cat_CIS: Attagene CIS-FACTORIAL HepG2 Assay for human T-Cell-Factor with beta-catenin (TCF/b-cat) (AID 2282965). As to conditions: HepG2 TCF/beta-catenin cis-reporter transcription, actives raise or lower the signal. The method in brief: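 HepG2, transient MRTU transfection, cis-element-driven reporters (endogenous TFs). 24 h compound exposure. Readout: reporter mRNA by RT-PCR + 6-FAM primer extension, HpaI digest, capillary electrophoresis. Gain/loss fit vs DMSO baseline.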

A short description of assay [16]: ATG_TAL_CIS: Attagene CIS-FACTORIAL HepG2 Assay for human TAL Basal Promoter (AID 2282966).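 Note: background control endpoint measuring basal TAL promoter reporter mRNA not a specific factor.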 As to conditions: HepG2 Attagene cis-factorial TAL promoter reporter; actives raise or lower the signal. The method in brief:
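Basal-promoter background-control endpoint from a multiplexed HepG2 reporter panel. Cells were exposed 24 h, then reporter mRNA was read by RT-PCR/CE fluorescence and fitted in both directions relative to DMSO.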

The target of assay [17] is Transcriptional activator Myb (Homo sapiens) (UniProt P10242). Nature of the assay: ATG_Myb_CIS: Attagene CIS-FACTORIAL HepG2 Assay for human Myeloblastosis (Myb) Proto-Oncogene Transcription Factor (AID 2282986). As to conditions: HepG2 Attagene CIS-FACTORIAL Myb reporter transcription; actives raise or lower the signal. The method in brief: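 Steps: transfect HepG2 with cis-regulated reporter units; dose with chemical for 24 h; isolate RNA, reverse-transcribe, PCR-amplify and FAM-label reporter sequences; digest with HpaI; resolve by capillary electrophoresis. Activity fitted in both directions relative to DMSO.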

Assay [18] addresses Myc proto-oncogene protein (Homo sapiens) (UniProt P01106). Nature of the assay: ATG_Myc_CIS: Attagene CIS-FACTORIAL HepG2 Assay for human Myelocytomatosis (Myc) Proto-Oncogene Transcription Factor (AID 2282990). As to conditions: HepG2, Attagene cis-reporter transcription factor activity; actives raise or lower the signal. The method in brief:
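Read-out: fluorescent reporter mRNA fragments resolved by capillary electrophoresis after RT-PCR. Human HepG2 liver cells carried transfected cis-element reporter units and were dosed for 24 h. Gain or loss of signal fitted relative to DMSO baseline.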

The nature of assay [19]: ATG_Oct_MLP_CIS: Attagene CIS-FACTORIAL HepG2 Assay for human Octamer-Binding Transcription Factor (Oct) (AID 2282993). Particulars: HepG2 Attagene cis-factorial Oct reporter, mRNA; actives raise or lower the signal. The method in brief: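 Using HepG2 cells bearing transfected cis-reporter constructs, mRNA induction was read after 24 h by fluorescent RT-PCR and capillary electrophoresis, with DMSO defining baseline for gain- or loss-of-signal fits.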

Read-out in another assay: CD40, CD40 (gene 958)
Nature of the assay: BSK_SAg_CD40: BioMAP Diversity Plus: SAg Assay for CD40 Biomarker Activity (AID 2283088). Particulars: primary human HUVEC with PBMC; actives raise or lower the signal. In outline:
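HUVEC plus PBMC co-culture, superantigen-activated, with CD40 read by ELISA 24 h after dosing. Curves fitted in both directions against DMSO. Overt cytotoxicity checked by parallel SRB total-protein staining.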

Sequence of Signal transducer and activator of transcription 3 (Homo sapiens) (P40763 whole entry, looked up, the tested form may be a part): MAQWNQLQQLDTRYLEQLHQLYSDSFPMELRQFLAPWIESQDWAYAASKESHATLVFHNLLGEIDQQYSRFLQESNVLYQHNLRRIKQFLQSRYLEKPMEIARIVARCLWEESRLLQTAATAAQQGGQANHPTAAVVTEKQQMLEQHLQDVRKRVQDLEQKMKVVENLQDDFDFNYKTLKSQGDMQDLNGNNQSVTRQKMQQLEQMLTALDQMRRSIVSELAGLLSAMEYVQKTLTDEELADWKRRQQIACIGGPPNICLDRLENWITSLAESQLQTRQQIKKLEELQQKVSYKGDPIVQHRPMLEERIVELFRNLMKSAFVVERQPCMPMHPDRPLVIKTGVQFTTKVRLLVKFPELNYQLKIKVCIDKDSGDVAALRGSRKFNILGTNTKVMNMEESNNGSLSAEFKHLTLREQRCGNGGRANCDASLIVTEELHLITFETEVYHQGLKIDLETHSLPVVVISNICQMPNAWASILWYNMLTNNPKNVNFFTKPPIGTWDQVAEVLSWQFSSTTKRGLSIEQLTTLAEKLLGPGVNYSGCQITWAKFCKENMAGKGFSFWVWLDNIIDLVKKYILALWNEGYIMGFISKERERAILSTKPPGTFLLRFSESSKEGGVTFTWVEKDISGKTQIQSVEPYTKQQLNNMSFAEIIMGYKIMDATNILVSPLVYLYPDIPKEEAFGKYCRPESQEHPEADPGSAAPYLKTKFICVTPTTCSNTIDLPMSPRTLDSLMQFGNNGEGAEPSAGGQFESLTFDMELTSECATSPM
Sequence of Transcription factor Sp1 (Homo sapiens) (P08047 whole entry, looked up): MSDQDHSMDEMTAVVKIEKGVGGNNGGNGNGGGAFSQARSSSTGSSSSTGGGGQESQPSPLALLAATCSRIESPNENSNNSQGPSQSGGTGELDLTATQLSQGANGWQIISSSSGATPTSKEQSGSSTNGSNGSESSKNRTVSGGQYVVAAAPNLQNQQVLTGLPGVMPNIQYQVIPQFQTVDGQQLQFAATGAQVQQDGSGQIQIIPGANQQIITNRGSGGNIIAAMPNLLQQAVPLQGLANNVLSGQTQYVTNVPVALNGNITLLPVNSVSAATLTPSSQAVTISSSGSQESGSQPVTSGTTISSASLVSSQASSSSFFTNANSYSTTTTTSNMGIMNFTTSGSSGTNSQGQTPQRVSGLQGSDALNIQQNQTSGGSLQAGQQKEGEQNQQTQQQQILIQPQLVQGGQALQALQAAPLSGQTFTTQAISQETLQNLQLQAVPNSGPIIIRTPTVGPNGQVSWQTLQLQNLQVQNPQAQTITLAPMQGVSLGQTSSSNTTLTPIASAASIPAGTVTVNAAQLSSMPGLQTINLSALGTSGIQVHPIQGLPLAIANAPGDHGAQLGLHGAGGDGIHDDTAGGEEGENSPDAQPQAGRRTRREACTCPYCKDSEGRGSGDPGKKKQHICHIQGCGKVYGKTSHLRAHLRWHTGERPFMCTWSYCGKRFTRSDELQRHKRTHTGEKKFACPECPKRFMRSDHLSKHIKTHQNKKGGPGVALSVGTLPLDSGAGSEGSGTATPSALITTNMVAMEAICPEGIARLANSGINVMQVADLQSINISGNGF
Sequence of Transcriptional activator Myb (Homo sapiens) (P10242 whole entry, looked up): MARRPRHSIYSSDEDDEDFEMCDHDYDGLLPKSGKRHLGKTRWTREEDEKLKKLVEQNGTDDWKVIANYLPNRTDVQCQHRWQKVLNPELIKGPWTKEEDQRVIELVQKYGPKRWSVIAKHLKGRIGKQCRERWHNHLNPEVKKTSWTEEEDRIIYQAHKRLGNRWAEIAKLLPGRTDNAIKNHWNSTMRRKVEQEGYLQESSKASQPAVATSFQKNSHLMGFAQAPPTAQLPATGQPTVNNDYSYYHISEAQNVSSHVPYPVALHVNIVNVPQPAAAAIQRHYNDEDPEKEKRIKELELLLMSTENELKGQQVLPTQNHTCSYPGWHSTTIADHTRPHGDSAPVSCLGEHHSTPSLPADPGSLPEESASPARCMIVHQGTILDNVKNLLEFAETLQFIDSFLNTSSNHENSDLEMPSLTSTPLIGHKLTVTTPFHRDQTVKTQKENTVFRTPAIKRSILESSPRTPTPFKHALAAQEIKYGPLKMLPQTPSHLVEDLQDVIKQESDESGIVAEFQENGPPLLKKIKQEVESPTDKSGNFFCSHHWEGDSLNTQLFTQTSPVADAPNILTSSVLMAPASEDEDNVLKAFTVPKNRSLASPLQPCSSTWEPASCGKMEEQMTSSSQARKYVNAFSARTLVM
Sequence of Myc proto-oncogene protein (Homo sapiens) (P01106 whole entry, looked up, the tested form may be a part): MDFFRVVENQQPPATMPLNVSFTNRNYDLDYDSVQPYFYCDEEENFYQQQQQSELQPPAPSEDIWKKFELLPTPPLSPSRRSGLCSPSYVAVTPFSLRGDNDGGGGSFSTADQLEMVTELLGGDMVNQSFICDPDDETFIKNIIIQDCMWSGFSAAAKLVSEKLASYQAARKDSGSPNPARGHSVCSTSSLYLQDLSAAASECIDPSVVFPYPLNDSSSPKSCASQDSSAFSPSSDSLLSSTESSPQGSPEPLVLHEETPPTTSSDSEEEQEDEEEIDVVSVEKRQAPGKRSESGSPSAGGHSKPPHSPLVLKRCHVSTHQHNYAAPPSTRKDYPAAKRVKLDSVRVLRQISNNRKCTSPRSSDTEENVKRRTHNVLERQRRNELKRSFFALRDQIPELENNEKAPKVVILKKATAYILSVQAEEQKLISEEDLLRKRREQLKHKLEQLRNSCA
Sequence of Paired box protein Pax-6 (Homo sapiens) (P26367 whole entry, looked up): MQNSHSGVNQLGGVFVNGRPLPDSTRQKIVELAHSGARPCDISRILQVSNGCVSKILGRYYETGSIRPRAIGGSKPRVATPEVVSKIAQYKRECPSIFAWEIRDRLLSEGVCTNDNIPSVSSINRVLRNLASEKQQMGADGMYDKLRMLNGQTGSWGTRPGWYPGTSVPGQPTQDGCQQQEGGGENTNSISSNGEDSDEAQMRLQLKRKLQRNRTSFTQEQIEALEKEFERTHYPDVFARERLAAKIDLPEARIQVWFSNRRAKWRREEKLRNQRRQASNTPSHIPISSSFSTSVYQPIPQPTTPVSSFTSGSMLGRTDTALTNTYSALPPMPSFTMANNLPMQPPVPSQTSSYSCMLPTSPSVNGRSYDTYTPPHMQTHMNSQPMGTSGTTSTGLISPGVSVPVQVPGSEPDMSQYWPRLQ

For the compound `O=C(O)/C=C/C(=O)O`, the result in [1], in assay [2], in [3], in [4], in assay [5] and in assay [6] was inactive. The call in [7], in [8], in assay [9], in assay [10], in assay [11] and in [12] was inactive. Besides, the compound was classed as inactive in assay [13], in [14], in assay [15], in assay [16], in assay [17] and in assay [18]. Also, the call in assay [19] was inactive.

Turning to `CC(C)CC(=O)CC(C)C`, the result in [1], in [2], in assay [3], in assay [4], in [5] and in [6] was inactive. The outcome in [7], in assay [8], in assay [9], in assay [10], in assay [11] and in assay [12] was inactive. In addition, the outcome in assay [13], in assay [14], in assay [15], in assay [16], in [17] and in assay [18] was inactive. In [19], the compound was classed as inactive.

As for `COc1ccccc1Oc1c(NS(=O)(=O)c2ccc(C(C)(C)C)cc2)nc(-c2ncccn2)nc1OCCO`, in the assay with CD40, CD40 (gene 958), the AC50 (in general, the concentration at which the activity in the assay is half-maximal) is 20 µM (active) and the outcome was inactive.

With `CCCCCCOC(=O)CCCCCCCC(=O)OCCCCCC`, the result in assay [1], in assay [2], in assay [3], in assay [4], in [5] and in [6] was inactive. Further, the outcome in assay [7], in [8], in assay [10], in assay [11], in [12] and in assay [13] was inactive. Besides, the outcome in assay [14], in assay [15], in assay [16], in [17], in assay [18] and in assay [19] was inactive. Further, the half-maximal activity concentration (AC50) in assay [9] was 71.6 µM (active).

For `Oc1ccc(Oc2ccccc2)cc1`, the result in assay [1], in assay [2], in assay [3], in assay [4], in assay [5] and in assay [6] was inactive. The result in [7], in assay [8], in [10], in assay [11], in assay [12] and in [13] was inactive. The compound was classed as inactive in [14], in assay [15], in assay [16], in assay [17], in assay [18] and in assay [19]. Besides, the half-maximal activity concentration (AC50) in assay [9] is 26.4 µM (active).

For the compound `CCCC[N+]1(C)CCCC1`, the result in [1], in assay [2], in assay [3], in assay [4], in [5] and in assay [6] was inactive. Further, the compound was classed as inactive in assay [7], in assay [8], in [9], in assay [10], in [11] and in [12]. Further, the compound was classed as inactive in assay [13], in assay [14], in assay [15], in [16], in assay [17] and in assay [18]. The compound was called inactive in assay [19].

These data come from PubChem BioAssay (EPA / NIEHS).
